An excerpt weighted towards active compounds, which were near 1.2% of everything screened.
NCOA3 inh – inhibitors of human steroid receptor coactivator 3 (SRC3); Q9Y6Q9; HEK293 GAL4-SRC3 luciferase reporter, luminescence; inhibition, % at 3.6 µM; 360,000 tested, 0.17% active;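 active = inhibition above a per-campaign cutoff, the mean of all compounds plus 3 SD, cut at about 60% in these data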;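 note: higher means less SRC3-driven luciferase light from the GAL4 reporter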
SRC1 inh – human NCOA1 inhibition. Q15788. HEK293 GAL4-SRC1 luciferase reporter, luminescence. inhibition, % at 3.6 µM. 360,000 tested, 0.12% active. AID 588354;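 active = inhibition above the campaign mean plus 3 SD, with each screening campaign given its own cutoff, cut at about 60% in these data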
NR2F2 inh – inhibitors of human COUP-TFII (NR2F2); AID 686940; inhibition, % at 8.6 µM; 370,000 tested, 0.7% active; P24468; HEK293T NGFI-A luciferase reporter, luminescence;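 active = inhibition above a per-plate cutoff, mean inhibition of test wells between control levels plus 3 SD, cut at about 38% in these data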;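 note: cells cotransfected with COUP-TFII expression vector driving the NGFI-A reporter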
Efflux pump mplx – antifungal efflux pump inhibition, Nile Red retention; S. cerevisiae Candida pump triplex; inhibition, % at 10 µM; 330,000 tested, 0.44% active;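 active = plate passing quality check with inhibition over a set limit, or well fluorescence over plate mean plus 4 SD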;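 note: Nile Red retained in pooled yeast measured as flow cytometry median fluorescence; higher means more Nile Red kept so more efflux inhibition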
NCOA2 inhibitor – inhibits human steroid receptor coactivator 2; 370,000 tested, 0.17% active; AID 651957; HEK293 GAL4-SRC2 luciferase reporter, luminescence; Q15596; inhibition, % at 9 µM;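 active = inhibition above the mean inhibition of all tested compounds plus 3 SD, set per campaign, cut at about 52% in these data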
LRH-1 inv ag – inverse agonists of human LRH-1 (NR5A2). HEK293T StAR-luciferase reporter, LRH-1 transfected, 24 h. O00482. inhibition, % at 3.6 µM. AID 602396. 360,000 tested, 0.13% active;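 active = inhibition above the mean inhibition of all tested compounds plus 3 SD, cut at about 73% in these data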
VP16 Luc counter – inhibits VP16 reporter, flagging COUP-TFII antagonist hits | shares compounds with NR2F2 inh | HEK293 Gal4-VP16 luciferase reporter, luminescence | inhibition, % at 8.5 µM | 2,500 tested, 25% active | AID 687007; in the data active = inhibition above about 13%
COUP-TFII conf – confirmation of human COUP-TFII (NR2F2) inhibitors; shares compounds with NR2F2 inh; HEK293 NGFI-A luciferase reporter, luminescence; inhibition, % at 8.5 µM; 2,500 tested, 45% active;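 active = mean inhibition over three repeats above a set limit taken from the earlier primary screen, cut at about 38% in these data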
Large screens that a line does not name were inactive (follow-up assays come after a bar, where shown).

Cc1ccc(NC(=O)CNc2ccc(Cl)c(Cl)c2)cc1S(=O)(=O)N(C)C	NR2F2 inh 54.3 | VP16 Luc counter inactive | COUP-TFII conf 40.2
O=C(NCc1ccncc1)C1Cc2c(-c3ccccc3Oc3ccccc3)ccnc2O1 (centres undefined)	NR2F2 inh 37.6 (no result: Efflux pump mplx) | VP16 Luc counter inactive | COUP-TFII conf inactive
COC(=O)c1ccc(N2C(=O)CC(N(C)Cc3ccccc3)C2=O)cc1 (centres undefined)	none
N#Cc1c(SCC(=O)Nc2cccc(C(F)(F)F)c2)sc2c(O)cc(=O)[nH]c12	none
O=C(NCc1cccnc1)C1CCN(C(=O)c2ccc(Cl)cc2Cl)CC1	none
O=C(/C=C/c1cccs1)NC(=S)NNC(=O)c1ccccc1O	NCOA3 inh 80.4, SRC1 inh 64.7, NR2F2 inh 59.7, LRH-1 inv ag 88.3 | VP16 Luc counter 21.4 | COUP-TFII conf 62.8
Cc1ccc(S(=O)(=O)N2CCOCC2)cc1C(=O)Nc1ccc(N2CCCCCC2)cc1	NR2F2 inh 39.9 (no result: Efflux pump mplx) | VP16 Luc counter inactive | COUP-TFII conf inactive
Cc1cc(C)c2nc3sc(=Cc4ccc(-c5ccccc5C(=O)O)o4)c(=O)n3c2c1	none (no result: Efflux pump mplx)
Cn1c(=O)n(C)c2cc([N+](=O)[O-])c(N3CCN(C(=O)c4ccccc4Cl)CC3)cc21	NR2F2 inh 45.2 | VP16 Luc counter inactive | COUP-TFII conf inactive
CC1Cc2nc(SCC(=O)NCC3CCCO3)n(-c3ccc(F)cc3)c(=O)c2S1 (centres undefined)	none
COc1ccc(-n2ncc3c(N(C)C4CCCCC4)ncnc32)cc1	NCOA3 inh 79, SRC1 inh 79, NR2F2 inh 89, NCOA2 inhibitor 63, LRH-1 inv ag 79 | VP16 Luc counter 74 | COUP-TFII conf 94
COc1ccc(-c2csc(C(O)c3ccc(F)c(OC)c3)n2)cn1 (centres undefined)	none (no result: Efflux pump mplx)
CCCCCOc1ccc(Br)cc1CSC(=N)N	NR2F2 inh 65.5 (no result: Efflux pump mplx) | VP16 Luc counter 15.7 | COUP-TFII conf 47.3
CN(CC1CCCN(CCc2ccccc2F)C1)C(=O)c1ccoc1 (centres undefined)	none
CCCCc1c(-c2cccc(OC)c2)ncn1CCc1ccccc1OC	none (no result: NCOA3 inh, SRC1 inh, Efflux pump mplx)
Cc1cc(N2CCN(C/C=C/c3ccccc3)CC2)n2ncnc2n1	NR2F2 inh 39.8 | VP16 Luc counter inactive | COUP-TFII conf inactive
COc1cc(F)ccc1CN1CCC(C(=O)Nc2ccc(Oc3ccccc3)nc2)CC1	NR2F2 inh 40 | VP16 Luc counter inactive | COUP-TFII conf inactive
C=CCOC(=O)Nc1snnc1C	none
CCOCCCNC(=O)C1CCCCN1S(=O)(=O)c1ccc(F)cc1 (centres undefined)	none
Cc1ccc(N2CCN(C(=O)C3CCCN(c4ncnc5c4nc4n5CCCCC4)C3)CC2)c(C)c1 (centres undefined)	none
CCOC(=O)c1c(C)[nH]c(C(=O)N(C)CC(=O)Nc2ccc(OCC)c(OCC)c2)c1C	none (no result: Efflux pump mplx)
Cc1cc(C)n(-c2ccc(C(=O)Nc3ccc(S(=O)(=O)NCc4ccco4)cc3)cc2)n1	NR2F2 inh 75.5 | VP16 Luc counter 23.7 | COUP-TFII conf 70.9
O=C(Nc1ccccc1)Nc1cc(OCC(F)(F)F)cc(OCC(F)(F)F)c1	NCOA3 inh 66.9, NR2F2 inh 67.2 (no result: Efflux pump mplx) | VP16 Luc counter inactive | COUP-TFII conf inactive
COc1ccc(C(=O)CN2C(=O)c3ccccc3S2(=O)=O)cc1Br	none
CCN(CC)S(=O)(=O)c1cccc(NC(=O)c2ccc(-n3nc(C)cc3C)cc2)c1	NR2F2 inh 64.8 | VP16 Luc counter inactive | COUP-TFII conf inactive
Cc1ccc(NC(=O)c2ccc(OC(F)(F)F)cc2)cc1S(=O)(=O)N(C)C	NR2F2 inh 54.7 | VP16 Luc counter inactive | COUP-TFII conf inactive
C=C1C(=O)OC2C1CCC(C)C1C=CC(=O)C12C (centres undefined)	none (no result: Efflux pump mplx)
Cc1cc(C)c(CN2CCN(C(=O)Cn3cnc4c(OCc5ccccc5)ncnc43)CC2)c(C)c1	NR2F2 inh 62.9 | VP16 Luc counter inactive | COUP-TFII conf 63.5
CC(=O)c1cn(CCOc2cc(C)ccc2C)c2ccccc12	NR2F2 inh 54.7 | VP16 Luc counter 18.2 | COUP-TFII conf 63.3
O=C(c1cn(-c2ccccc2)nc1-c1cccs1)N1CCN(c2ccccc2)CC1	none (no result: NR2F2 inh, NCOA2 inhibitor)
COc1cc(-c2nnc(-c3ccccc3)o2)cc(OC)c1OC	none
O=C(C1CC(=O)N(C2CCCC2)C1)N1CCN(c2ccc(F)cc2)CC1 (centres undefined)	none
O=C(Nc1ccc(S(=O)(=O)N2CCOCC2)cc1)c1ccc(S(=O)(=O)N2CCOCC2)cc1	none
O=C(CCN1C(=O)/C(=C/c2ccccc2Cl)SC1=S)NNC(=O)c1cccnc1	none
Cc1ccccc1NC1=C/C(=N\S(=O)(=O)c2ccc(C(=O)O)cc2)c2ccccc2C1=O	none
c1ccc(-c2nc(-c3ccncc3)no2)cc1	none
COc1cccc(C(=O)/C=C/c2ccc(OCC#N)c(OC)c2)c1	none
O=C(Nc1ccccc1C(=O)O)c1cc(S(=O)(=O)N2CCCCC2)c(Cl)cc1Cl	NR2F2 inh 40.2 | VP16 Luc counter inactive | COUP-TFII conf inactive
Cc1nnsc1NC(=O)OCc1ccc(C(C)(C)C)cc1	NR2F2 inh 56.4 | VP16 Luc counter inactive | COUP-TFII conf 38.3
Cc1ccccc1C(=O)N/N=C/c1ccc([N+](=O)[O-])s1	NR2F2 inh 57.1 | VP16 Luc counter 55.1 | COUP-TFII conf 44.2
S=C(NCC1(c2ccccc2)CCCC1)Nc1ccccc1	NR2F2 inh 41.8 | VP16 Luc counter inactive | COUP-TFII conf inactive
CCCOc1ccc(/C=N/NC(=S)Nc2ccccc2[N+](=O)[O-])c(O)c1	NR2F2 inh 72.8, NCOA2 inhibitor 52.5 (no result: NCOA3 inh, SRC1 inh, LRH-1 inv ag) | VP16 Luc counter 73.0 | COUP-TFII conf 82.6
CC(=O)c1cccc(NC(=O)C2Cc3c(-c4cccc(C(C)=O)c4)ccnc3O2)c1 (centres undefined)	NR2F2 inh 48.0 (no result: Efflux pump mplx) | VP16 Luc counter inactive | COUP-TFII conf inactive
COc1cccc(OCCn2cc(C(C)=O)c3ccccc32)c1	NR2F2 inh 48.6 | VP16 Luc counter inactive | COUP-TFII conf 42.8
COc1ccc2nc(NC(=O)C3CCN(S(=O)(=O)c4cccs4)CC3)sc2c1	NR2F2 inh 47.7 | VP16 Luc counter inactive | COUP-TFII conf inactive
COc1cc(OC)cc(-c2cc3nc(C)c(CCC(=O)NCc4ccccc4)c(C)n3n2)c1	NR2F2 inh 58.4, NCOA2 inhibitor 77.3 | VP16 Luc counter 28.6 | COUP-TFII conf 47.1
CCOCCCNS(=O)(=O)c1cc(Br)cc2c1N(C(=O)C1CC1)CC2	none
CC(C)NC(=O)NC(=O)CSc1ccc(S(=O)(=O)N2CCOCC2)cn1	none (no result: Efflux pump mplx)
